Compound activity (PubChem BioAssay)
Compounds with a hit are over-represented: about 3% of the library has one in this group of screens.
Measles CPE – compounds protecting cells from measles virus cytopathic effect, primary screen, measles RdRp inhibitor project, single point, MLSMR library, absorbance | Measles virus-infected cells, CPE protection | protection (pct of control), % at 4 µM | actives 1.5% (n = 140,000); in the data active = protection mostly above about 24%, no sharp cut-off; inactive = mostly below about 26%
ROMK primary – ROMK potassium channel modulators, primary screen, cell-based, thallium flux, MLSMR library | ATP-sensitive inward rectifier potassium channel 1 (Homo sapiens), P48048 | Tet-inducible ROMK, thallium flux fluorescence; actives lie on both sides | actives 2% (n = 130,000) | B-score at 10 µM;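 active = signal ratio slope over the read window, or its plate-corrected B-score, at least 3 SD from the plate mean, either direction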;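 also: B-score of the F/F0 ratio slope over 7 to 12 s after thallium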
Target sequence (P48048 whole entry, looked up): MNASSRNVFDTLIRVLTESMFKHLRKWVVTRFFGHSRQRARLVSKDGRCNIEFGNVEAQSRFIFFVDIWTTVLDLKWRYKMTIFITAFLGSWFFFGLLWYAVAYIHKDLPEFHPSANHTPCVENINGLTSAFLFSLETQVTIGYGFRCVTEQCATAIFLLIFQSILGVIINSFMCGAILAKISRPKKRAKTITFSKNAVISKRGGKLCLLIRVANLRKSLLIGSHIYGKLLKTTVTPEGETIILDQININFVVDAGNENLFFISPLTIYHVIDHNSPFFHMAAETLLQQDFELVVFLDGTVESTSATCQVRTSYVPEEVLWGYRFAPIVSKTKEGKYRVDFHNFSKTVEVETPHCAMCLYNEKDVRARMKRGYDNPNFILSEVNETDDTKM
SDO1 yeast rescue – growth rescue of sdo1-depleted yeast, primary screen, S. cerevisiae, bone marrow failure model; S. cerevisiae sdo1-depleted JHY4D growth rescue, OD600 30 h; active compounds read high; pdr5 snq2 efflux-pump mutant strain; z-score at 10 µM; actives 0.21% (n = 140,000);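 active = z-score above 3 at both the 24 hr and the 30 hr optical density reads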
Insulin prom inh – inhibitors of insulin promoter-driven GFP, primary screen, imaging, TRM-6 cells (human fetal islet line), eGFP reporter, cell count | reporter expression induced with tamoxifen | inhibition, % at 2 µM | actives 0.9% (n = 130,000) | AID 1273, 2008;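 active = inhibition above the mean plus 3 SD, with well images judged a real hit on visual review, cut at about 60% in these data, passing the limit was not always enough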
Each line names hits and unclear results; the compound was inactive in the other large screens.

CCC(NC(=O)c1ccc(C#CC2(O)CCCCC2)cc1)C(=O)O (configuration not stated)	none (no result: Measles CPE, SDO1 yeast rescue, Insulin prom inh)
CCN(CC(=O)NCc1cccs1)C(=O)CCc1c[nH]c2ccccc12	none (no result: Measles CPE, SDO1 yeast rescue)
Cc1ccc(Nc2nc(CSc3nnc(-c4cccnc4)n3-c3ccccc3C)cs2)cc1	Measles CPE 53
O=C1C=C(Nc2ccc(Cl)cc2Cl)CC(c2ccco2)C1 (configuration not stated)	none (no result: Measles CPE, SDO1 yeast rescue, Insulin prom inh)
CCCCCCNC(=O)C(C#N)c1nc2ccccc2nc1N1CCCC1 (configuration not stated)	none (no result: ROMK primary, Insulin prom inh)
COc1ccc(CCc2nc(C)ccc2O)cc1	Insulin prom inh 88.6
COc1cccc(CNC(=O)C2CCCN(S(=O)(=O)c3c(C)[nH]c(=O)[nH]c3=O)C2)c1 (configuration not stated)	none (no result: Insulin prom inh)
Cc1cc(C)n(-c2ccc(C(=O)OCC(=O)Nc3ccc([N+](=O)[O-])cc3)cc2)n1	Measles CPE 44.1 (no result: Insulin prom inh)
c1ccc2c(c1)CC(N1CCCCC1)c1ccccc1N2 (configuration not stated)	Measles CPE 42.2
Cc1nc(-c2ccccc2)cc(N2CCCC2)n1	Measles CPE 33.0
COc1ccccc1/C=C/C=N/n1c(-c2cc(C)[nH]n2)n[nH]c1=S	Measles CPE 57 (no result: ROMK primary, Insulin prom inh)
CCOC(=O)C(C(=O)OCC)C(Nc1cccc(Br)c1)c1ccccc1 (configuration not stated)	Measles CPE 30.7
CCN(CCNC(=O)C1CCN(c2nnc(-n3cccc3)s2)CC1)c1ccccc1	none (no result: ROMK primary)
Cc1ccccc1-n1c(SCc2csc(Nc3ccccc3)n2)nnc1-c1cccnc1	none (no result: ROMK primary, Insulin prom inh)
Cc1c(C(=O)O)oc2c1/C(=N\O)CC(C)(C)C2	Measles CPE 44 (no result: ROMK primary)
CCC(C)NC(=O)CSc1ncccc1C(=O)O (configuration not stated)	none (no result: Insulin prom inh)
Cc1ccc(NC(=O)c2cccc3c2-c2ccccc2C3=O)cc1C	none
COc1ccc(CN2CCCCC2C)c(C)c1C (configuration not stated)	none (no result: ROMK primary)
O=C(N/N=C/c1ccccn1)c1cccs1	none (no result: Measles CPE, SDO1 yeast rescue)
C#CC[N+](C)(C)CCCCCCCCCC	Measles CPE 28
O=C(CSc1ccccc1C(=O)O)NCc1ccc(Cl)cc1	Measles CPE 40
CC(=O)Nc1ccc(NC(=O)c2cccc3c2-c2ccccc2C3=O)cc1	Insulin prom inh 75 (no result: Measles CPE, SDO1 yeast rescue)
Cc1nc(SCC(=O)Nc2ccc3c(c2)OCO3)c(C#N)c2c1CCCC2	Measles CPE 42 (no result: Insulin prom inh)
O=C(NCc1ccncc1)c1ccc(Br)cc1	none (no result: ROMK primary, Insulin prom inh)
COc1ccc(Nc2nc(Nc3ccc(OC)cc3)nc(SC3=NCCS3)n2)cc1	none
COC(=O)c1cccnc1-n1c(=O)c2cccnc2n(Cc2cccc(C(F)(F)F)c2)c1=O	none (no result: Measles CPE, SDO1 yeast rescue)
CC(C)c1ccc(S(=O)(=O)/N=C2/C=C(Sc3ncn[nH]3)C(=O)c3ccccc32)cc1	ROMK primary -2.6
Cc1cc(N2CCN(C(=O)c3ccco3)CC2)n2ncc(-c3ccccc3)c2n1	Measles CPE 39.3 (no result: Insulin prom inh)
COC(=O)C(NC(=O)c1ccccc1)(Nc1nccs1)C(F)(F)F (configuration not stated)	none (no result: Insulin prom inh)
COc1cc(NC(=O)C2CC2)c(OC)cc1NC(=O)CCC(=O)NC1CCN(Cc2ccccc2)CC1	none (no result: Measles CPE, SDO1 yeast rescue, Insulin prom inh)
Cc1ccc(-n2nc(C)c(/C=N/NC(=O)c3cccnc3)c2Cl)cc1	none
CCSC(=O)NC1CCCCC1	none (no result: Measles CPE, SDO1 yeast rescue, Insulin prom inh)
OC(CNCc1ccccc1)COCc1ccc(Cl)cc1 (configuration not stated)	none (no result: Measles CPE, SDO1 yeast rescue)
O=C(Nc1ccccc1)c1cc(S(=O)(=O)N2CCOCC2)cs1	none
CCn1c(/N=C/c2ccccc2NS(=O)(=O)c2ccc(C)cc2)nc2ccccc21	Measles CPE 65.8 (no result: ROMK primary)
Cc1ccc(CC2CC(=O)N(CCc3ccc4c(c3)OCO4)C2=O)cc1 (configuration not stated)	none (no result: Insulin prom inh)
CNC(=S)N(CCc1ccccc1)Cc1cc2cc(OC)c(OC)cc2[nH]c1=O	Insulin prom inh 62
COc1cc(NC(=S)N2CCN(c3ccccn3)CC2)cc(OC)c1	Measles CPE 31 (no result: ROMK primary, Insulin prom inh)
Cc1ccc(/C=C2\SC(=S)N(C(Cc3ccccc3)C(=O)O)C2=O)cc1 (configuration not stated)	ROMK primary -3
O=C(COC(=O)Cc1ccccc1F)Nc1cc(S(=O)(=O)N2CCOCC2)ccc1N1CCCC1	none (no result: ROMK primary, Insulin prom inh)
Cc1ccccc1OCCSc1nc2ncnc(N)c2[nH]1	none (no result: Measles CPE, SDO1 yeast rescue, Insulin prom inh)
Cn1c(CO)c(-c2ccccc2)c2cc([N+](=O)[O-])ccc21	Measles CPE 37
Cc1cccc(C)c1NC(=O)CCN1C(=O)C2C3CCC(C3)C2C1=O (configuration not stated)	Measles CPE 21.0 (no result: ROMK primary)
CCOC(=O)N1CCC(NC(=O)C2CCN(c3nc(-c4ccc(OC)cc4)no3)CC2)CC1	Measles CPE 44.2 (no result: Insulin prom inh)
COC(=O)C1C(O)=C(C=NC2CCCCC2)C(=O)CC1(C)C (configuration not stated)	none (no result: ROMK primary)
CC(C)CCN1C(=O)c2ccc(C(=O)NCC3CCCO3)cc2C1=O (configuration not stated)	none (no result: ROMK primary)
CCOC(=O)CSc1nc2cc(C(=O)N3CCCC3)ccc2c(=O)n1Cc1ccccc1	Measles CPE 25
O=C(O)CSc1nnc(-c2ccccc2)o1	Measles CPE 33 (no result: ROMK primary)
Cc1ccc(O)c(CC(C)C)n1	Insulin prom inh 84.4 (no result: ROMK primary)
CC(C)=CC(=O)Nc1nnc(-c2ccccc2)s1	none (no result: ROMK primary)
O=C(c1ccccc1F)N1CCN(c2ccc([N+](=O)[O-])c(N3CCOCC3)c2)CC1	none (no result: Measles CPE, SDO1 yeast rescue, Insulin prom inh)
O=C(Nc1nc(-c2cccs2)cs1)c1ccc(Cl)cc1	Measles CPE 49 (no result: ROMK primary)
Cc1cc(SCC(=O)c2cccs2)n2nc(C)c(-c3ccccc3)c2n1	Measles CPE 60 (no result: ROMK primary)
N#Cc1cc(-c2ccccc2)nc(Oc2ccccc2)n1	none (no result: Insulin prom inh)
Clc1ccc(CNc2nc(CN3CCOCC3)nc3scc(-c4ccccc4)c23)cc1	none
C[n+]1cccc(C2C(C#N)=C(N)Oc3c2ccc2ccccc32)c1 (configuration not stated)	none (no result: Measles CPE, SDO1 yeast rescue, Insulin prom inh)
Cc1ccccc1C(=O)NNC(=O)CSc1nc2ccccc2c(=O)[nH]1	none (no result: Measles CPE, SDO1 yeast rescue, Insulin prom inh)
Cc1cccc(N(C)S(=O)(=O)c2ccc3[nH]c(=O)c(=O)[nH]c3c2)c1	none
Cc1ccc(-c2nnn(CC(=O)N(C)C3CCCCC3)n2)o1	Insulin prom inh 74 (no result: Measles CPE, SDO1 yeast rescue)
Cc1ccc(-n2c(C)cc(C3=NNC(=NC4CC4)SC3)c2C)cc1C	Measles CPE 74 (no result: ROMK primary, Insulin prom inh)
C/C(=N\N1CCN(C)CC1)c1ccc(OC(F)F)cc1	Insulin prom inh 75 (no result: Measles CPE, SDO1 yeast rescue)
CCOc1ccc(C(=O)NCC(C)CN(C)C)cc1OCC (configuration not stated)	Measles CPE 30.6 (no result: ROMK primary)
O=c1c2ccccc2nnn1Cc1ccccc1Cl	none (no result: Measles CPE, SDO1 yeast rescue, Insulin prom inh)
CCN1CC=C2C(C#N)=C(N)C(C#N)(C#N)C(c3cc(Cl)ccc3Cl)C2C1 (configuration not stated)	ROMK primary -4.81 (no result: Insulin prom inh)
COc1ccnc(N=CNOCc2ccc(F)cc2Cl)c1C#N	none
CCCn1c(C)cs/c1=N\C(=S)Nc1ccccc1	Measles CPE 44 (no result: ROMK primary)
CCOc1ccccc1NC(=O)CN(c1ccc(OC)cc1OC)S(=O)(=O)c1ccccc1[N+](=O)[O-]	none (no result: Measles CPE, SDO1 yeast rescue)
CCOC(=O)c1cccc(NC(=O)CSc2nc(N)cc(N)n2)c1	Measles CPE 31.3
Cc1cc(C)c2c(c1)cc(C)c1nnc(SCC(=O)Nc3ccc(S(=O)(=O)N4CCCCC4)cc3)n12	Measles CPE 50 (no result: ROMK primary)
FC(F)(F)c1nnc(Nc2ccc(Cl)cc2)s1	none (no result: Measles CPE, SDO1 yeast rescue, Insulin prom inh)
CCOc1ccc(C(=O)N2CCC(C(=O)c3ccc4c(c3)OCCO4)CC2)cc1	none (no result: ROMK primary)
COCCNC(=O)/C(C#N)=C/C(C)=C/c1ccccc1	none (no result: ROMK primary)
CC(C)=CC(=O)Nc1nnc(C)s1	Measles CPE 38
COc1ccccc1/C=C/C=N/n1c(-c2ccc(C)cc2)n[nH]c1=S	none (no result: ROMK primary)
CCCCCCCC1(C)NC(=O)NC1=O (configuration not stated)	none (no result: Measles CPE, SDO1 yeast rescue, Insulin prom inh)
